# Hits are enriched below; roughly 2.6% of the tested compounds scored in any of these assays.
# Myeloid diff 2 = induction of myeloid progenitor differentiation, primary screen, cell-based, flow cytometry, MLPCN library; calls only at 10 µM; 360,000 tested, 1% active; ER-HoxA9 myeloid progenitors, lysozyme-GFP differentiation; AID 624256, 2012;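 active = normalized GFP-positive differentiation at or above the plate's own cutoff, the solvent-only control mean plus 3 SD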;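 also: cells exposed to compound for four days before flow analysis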
# CRFR2-BP antag = antagonists of CRF-BP/CRF-R2 complex, primary screen, cell-based, HEK293, calcium dye fluorescence, uHTS; CRF-induced calcium fluorescence; inhibition, % at 11.8 µM; 350,000 tested, 0.59% active;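 active = inhibition of the ligand-induced calcium signal above about 50% at the single tested concentration, limit read from the data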
# IDE act = human IDE activators in live cells, primary screen, fluorescence polarization, HEK cells, FAbeta-B substrate; Insulin-degrading enzyme (Homo sapiens), P14735; FAbeta-B cleavage; 0% vehicle, 100% cell-free pure enzyme wells; activation, % at 5.96 µM; 340,000 tested, 0.073% active; AID 493087, 2011;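 active = activation above the mean of all tested compounds plus 3 SD, set per screening campaign, cut at about 17% in these data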
# IDE cell inh = human IDE inhibitors in live cells, primary screen, fluorescence polarization, HEK cells, FAbetaB substrate. Insulin-degrading enzyme (Homo sapiens), P14735. 320,000 tested, 0.41% active. inhibition, % at 5.59 µM. FAbetaB cleavage. AID 434962, 2010;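 active = percent inhibition above the average of all tested compounds plus 3 SD, set per screening campaign, cut at about 16% in these data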;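 also: IDE supplied by intact live HEK cells; FP after avidin binding of uncleaved biotin substrate so inhibition keeps polarization high; 0% = DMSO wells and 100% = 60 µM reference IDE inhibitor Ii1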
# TPT1 inhibitor = Candida albicans TPT1 enzyme inhibitors, primary screen, biochemical, fluorescence polarization; tRNA 2'-phosphotransferase TPT1 (Candida albicans SC5314); 300,000 tested, 0.81% active; inhibition, % at 5 µM; AID 1962, 2009; recombinant caTPT1, FP RNA substrate dephosphorylation;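 active = inhibition above the mean of all tested compounds plus 3 SD, set per screening campaign, cut at about 24% in these data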;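 also: plate controls were DMSO alone for no effect and ferristatin control at 100 nM for full effect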
# CRFR2-BP ag = agonists of CRF-BP/CRF-R2 complex, primary screen, cell-based, HEK293, calcium dye fluorescence, uHTS. CRF-binding protein / CRF receptor 2 complex (human). calcium dye fluorescence (FLIPR); percent of saturating CRF peptide response. activation, % at 13.2 µM. 350,000 tested, 0.46% active. AID 588473, 2011;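 active = activation of at least 50%, plus an integration ratio under a set limit after plate pattern correction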;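 also: plate controls were neutral control wells without compound for no effect and CRF at EC100 for full effect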
# An asterisk follows results filed as active; i = inactive; ? = inconclusive; . = no result shown; + = active, no number.
SMILES,Myeloid diff 2,CRFR2-BP antag,IDE act,IDE cell inh,TPT1 inhibitor,CRFR2-BP ag
COc1ccc(OC)c(CCNC(=O)Cn2nc(C)c3c(C)n(-c4ccc(C)cc4)nc3c2=O)c1,?,4,2,0,1,1
CC1=CC(C)(C)Nc2ccc(OC(=O)CN3C(=O)c4cccc5cccc(c45)C3=O)cc21,i,-15,-3,6,-4,19
CCOC(=O)C1=C(COC(=O)c2ccc(Br)c(S(=O)(=O)N3CCOCC3)c2)NC(=O)NC1C (centres undefined),i,8,1,.,.,3
COc1ccc(C2C=C(c3ccc(Cl)cc3)Nc3nc(NC(C)=O)nn32)cc1 (centres undefined),.,.,.,20*,-50,.
CCN1CCn2c3c(c4cccc(C)c42)CCCC31 (centres undefined),i,2,0,1,-3,0
COc1cc(C=C2C(=O)c3ccccc3C2=O)cc(OC)c1OC,+,88*,1,-3,-1,1
CCCCN(C(=O)c1ccc2c(c1)S(=O)(=O)N=C1CCCCCN12)c1c(N)n(CCCC)c(=O)[nH]c1=O,i,96*,3,5,1,-1
CCC1OC(=O)C(C)C(OC2C[C@@](C)(OC)C(O)C(C)O2)C(C)C(O[C@@H]2OC(C)CC(N(C)C)C2O)[C@](C)(O)CC(C)C(=NOCOCCOC)C(C)C(O)[C@]1(C)O (some centres undefined),i,89*,8,-4,-3,-1
O=C(N1CCN(c2ccccc2)CC1)C1(S(=O)(=O)c2ccc(Cl)cc2)CC1,+,-8,2,0,0,-1
Cn1c(=O)c(C(=O)NCc2ccccc2Cl)c(O)c2ccccc21,i,65*,3,1,3,1
CCC(C)c1ccc(S(=O)(=O)N2CCN(CC(O)COCC3CCCO3)CC2)cc1 (centres undefined),i,64*,1,.,.,1
Clc1ccc(-c2ccc(C=Nc3ccc(N4CCOCC4)cc3)o2)c(Cl)c1,i,-330,-4,4,-1,210*
O=C(O)c1ccc2c(=O)n3c(nc2c1)/C(=C/c1ccc(F)cc1)CC3,.,-4,-7,-3,-1,0
C/C(=N\Nc1ccccc1)c1c(O)cc(C)oc1=O,i,-4,1,0,-1,-2
COc1ccc(NS(=O)(=O)c2ccc3[nH]c(=O)[nH]c3c2)cc1,i,6,5,1,1,-1
O=C1OC(c2ccc(F)cc2)=C/C1=C\c1ccc([N+](=O)[O-])o1,.,.,.,6,44*,.
O=C(Nc1cccc(C(F)(F)F)c1)c1ccc2sc([C@H]3C[C@H](O)[C@@H](CO)O3)nc2c1,i,.,.,.,.,.
Oc1ccc(Cl)cc1/C=C/c1ccc2cccc(O)c2n1,i,3,-1,.,.,3
O=Cc1ccc(-c2nc3ccccc3s2)o1,i,-25,0,4,6,3
CC1CCN(c2ccc3c(c2)S(=O)(=O)c2cccc(C(=O)NCc4ccc(F)cc4)c2C3=O)CC1,i,-34,-7,6,.,85*
CCCCn1c(N)c(N(CC(C)C)C(=O)CSc2nnc(C)n2-c2ccc(OC)cc2)c(=O)[nH]c1=O,i,-9,-1,-13,3,0
CCOC(=O)[C@]12CCCC=C1N(Cc1ccccc1)C(=O)[C@H](CC(=O)N1CCN(C(=O)C3CC3)CC1)C2,i,.,.,.,.,.
COc1ccc(/C=N/OC(=O)c2ccc(Cl)cc2)c(Cl)c1OC,i,5,.,8,-2,-1
CC1(C)CC(=O)C(=Cc2cn(-c3ccccc3)nc2-c2ccc(Cl)cc2)C(=O)C1,i,-41,2,4,2,58*
CCCN1C(=O)/C(=C2/C=Cc3ccccc3N2CC)SC1=S,+,7,6,2,4,-6
Cc1cccc(C(=O)NC(=S)NNC(=O)Cc2ccccc2)c1,i,17,-6,3,-3,137*

# Screens (PubChem BioAssay)
